Among all 360,000 compounds or so, about 1,100 (0.31%) were called active. What follows is part of a selection rich in actives, with near analogues and random picks from the rest. Values without a mark were called inactive. Cut-off read from the data, not from the text of the source: active = activity change above about 30% (passing the limit was not always enough); inactive = the rest.
These molecules were tested against Hepatocyte nuclear factor 4-alpha (Homo sapiens) (UniProt P41235) (assay: HNF4-alpha DNA association modulation – biochemical, fluorescence polarization, FITC-DNA, primary screen (AID 1224865)). Details: HNF4a-FITC DNA binding, 1 h, at 10 µM, stronger effect = higher value.
Hepatocyte nuclear factor 4-alpha (Homo sapiens), sequence (P41235 whole entry, looked up): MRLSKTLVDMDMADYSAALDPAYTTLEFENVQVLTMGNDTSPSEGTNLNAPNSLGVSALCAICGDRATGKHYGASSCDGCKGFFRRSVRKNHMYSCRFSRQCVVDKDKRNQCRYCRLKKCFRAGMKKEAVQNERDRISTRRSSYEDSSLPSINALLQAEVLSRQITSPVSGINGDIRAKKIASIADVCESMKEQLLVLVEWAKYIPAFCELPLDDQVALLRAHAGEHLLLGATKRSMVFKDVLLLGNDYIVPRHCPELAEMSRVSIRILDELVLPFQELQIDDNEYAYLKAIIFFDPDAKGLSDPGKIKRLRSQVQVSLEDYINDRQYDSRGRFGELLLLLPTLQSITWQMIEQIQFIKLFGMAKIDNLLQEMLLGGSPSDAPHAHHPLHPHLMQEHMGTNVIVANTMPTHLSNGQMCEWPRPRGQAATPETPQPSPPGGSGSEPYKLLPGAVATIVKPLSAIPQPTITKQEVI

SMILES	activity change
O=C(CCCn1c(=O)c2sccc2n(CC(=O)NCC2CCCO2)c1=O)NCc1ccco1 (stereo not drawn)	-1.63%
COC(=O)c1c(C)oc(C)c1S(=O)(=O)Nc1ccc(C(C)C)cc1	-0.92%
Cc1oc2nc(SCC(=O)Nc3ccc(S(N)(=O)=O)cc3)nc(NC(=O)c3ccccc3)c2c1C	-0.08%
O=C(NC(=S)Nc1ncccn1)c1ccccc1Br	1.65%
Cc1ccc(Cl)cc1NC(=S)N(CCN(C)C)Cc1cccs1	-2.05%
Cc1c(C(=O)NCCN2C(=O)S/C(=C\c3cccs3)C2=O)cccc1[N+](=O)[O-]	-0.17%
COc1cc(/C=C(\C#N)c2nc3c(s2)CC(C)CC3)ccc1O (stereo not drawn)	74% (active)
CC[n+]1cc(C)ccc1/C=C/c1ccc(N(C)C)cc1	76.1% (active)
Cc1nc(SCC(=O)Nc2cc(C)on2)c2c(C)c(C)sc2n1	49.9% (active)
COc1ccc(C(=O)N2CCCCC2c2cc(C(=O)Nc3ccc(F)c(Cl)c3)no2)cc1 (stereo not drawn)	-0.55%
Cc1cc(=O)oc2cc(OC(C)C(=O)Nc3ccc(N4CCOCC4)cc3)ccc12 (stereo not drawn)	-19.2%
CCC(c1nc2ccccc2[nH]1)n1c(=O)c(-c2cccs2)nc2ccccc21 (stereo not drawn)	4.95%
Cc1ccc(CNC(=O)c2ccc(CS(=O)Cc3cccc(Cl)c3)o2)cc1 (stereo not drawn)	1.72%
O=C(Nc1ccncc1)c1cc(-c2ccccn2)nc2ccc(Br)cc12	43.9% (active)
CCOCCCNC(=O)Cc1cc(=O)[nH]c(=O)[nH]1	-0.4%
O=C(O)c1ccc(N/N=C/c2ccc3ncccc3c2)cc1	-1.15%
O=c1cc(CN2CCCCCCC2)c2c(ccc3ccccc32)o1	-1.79%
COc1ccc(CNC(=O)CN(Cc2ccc(Cl)cc2)S(C)(=O)=O)cc1	1.96%
CCn1c(SCC(=O)Nc2ccc3c(c2)OCCO3)nc2c(c1=O)SC(C)C2 (stereo not drawn)	1.48%
CC/C(=C(/c1ccccc1)c1ccc(OCC[N+](C)(C)C)cc1)c1ccccc1	7.53%
COc1ccc(CCNS(=O)(=O)c2cn(C)nc2C)cc1	1.38%
Cc1cccc(COc2ccccc2/C=N/Nc2ccc([N+](=O)[O-])cc2)c1	53.2% (active)
O=C(CO/N=C/c1ccc(OC(F)F)cc1)NCc1ccc(F)cc1	-1.87%
C=CCn1c(SCC(=O)NC(=O)Cc2ccccc2)nc2ccccc2c1=O	1.95%
COCCCn1c(=O)/c(=C/c2ccccc2OC(C)C)s/c1=C(\C#N)C(=O)Nc1ccc(C(=O)O)cc1	21.5%
Cc1c(C(=O)Nc2cccc(Cl)c2)cn2c(nc3ccccc32)c1C#N	0.36%

SMILES	activity change
CN1OC[C@@H]2CN(C(=O)c3cccnc3)[C@H](c3ccc(N4CCCCC4)cc3)C[C@@H]21	10.4%
COc1cccc(-c2nc3nc(C)cc(C)n3c2NC2CCCCC2)c1	3.94%
N#CCCN1CCN(S(=O)(=O)c2ccc(S(=O)(=O)NC3CCCCC3)cc2)CC1	0.96%
COc1ccccc1N1CCN(C(=O)C(=O)N/N=C/c2ccccc2F)CC1	-1.71%
O=C(Cn1nnc(-c2ccc(CN3CCOCC3)cc2)n1)NC1CCCCC1	4.12%
CN(C)c1ccc(-n2cccc2/C=C2/SC(=Nc3ccc(F)cc3)NC2=O)cc1	35.7% (active)
CCCn1nc(C(=O)N2CCCc3ccccc32)c2ccccc2c1=O	0.42%
C#CCOCCOCCOCCNc1nc(N2CCN(C(=O)C(Cc3ccc(O)cc3)n3cc(C(N)CC(C)C)nn3)CC2)nc(N2CCN(C(=O)C(Cc3ccc(O)cc3)n3cc(C(N)C(C)CC)nn3)CC2)n1 (stereo not drawn)	2.78%
O=C(COC(=O)Cc1ccccc1F)NNC(=O)c1ccc(Cl)cc1	-2.29%
NC(CSC(c1ccccc1)(c1ccccc1)c1ccc(-c2ccccc2)cc1)C(=O)O (stereo not drawn)	-4.58%
Cc1cccn2c(=O)c(C=O)c(Nc3ccc(S(N)(=O)=O)cc3)nc12	-2.3%
O=C(CC1Nc2ccccc2NC1=O)Nc1ccccc1 (stereo not drawn)	7.95%
CC1(C)C/C(=C(/C#N)C(N)=O)CCO1	-0.48%
Clc1cccc(Cc2c(-c3cccc(Cl)c3)nc3ccc(Cl)cn23)c1	8.89%
CC(C)c1ccc(-c2nn[nH]n2)cc1	-1.88%
O=[N+]([O-])c1ccc(COc2ccccc2CN2CCOCC2)cc1	4.14%
CC(O)c1nc2ccccc2n1Cc1ccc([N+](=O)[O-])cc1 (stereo not drawn)	-3.67%
Fc1cccc(Cc2c(-c3cccc(Cl)c3)nc3ccc(Br)cn23)c1	42.3% (active)
Cc1ccc2nc(-c3cccnc3)c(NC3CCCC3)n2c1	6.3%
CCCC(O)(CCC)C(=O)NN(C(=O)CCl)c1cccc(C)c1	0.04%
COc1ccccc1CCNC(=O)CN1C(=O)NC2(CCCC2)C1=O	1.6%
COc1cc(NS(=O)(=O)c2ccc(NC(=O)c3ccc(S(=O)(=O)N4CCCCC4)cc3)cc2)ncn1	-0.94%
c1ccc2cc3[nH]c(CN4CCCCC4)nc3cc2c1	33.4% (active)
CC(=O)Nc1ccc(S(=O)(=O)N2CCC(C(=O)NC3CC3)CC2)cc1	-2.11%
COc1ccc(/C=C(\NC(=O)c2ccccc2)C(=O)NCCN2CCOCC2)cc1OC	-1.85%
Cc1ccccc1OCCOc1ccc([N+](=O)[O-])cc1/C=N/n1cnnc1	0.85%

SMILES	activity change
CCC(C)N1C(=O)S/C(=C/c2ccc(Sc3nc4ccccc4[nH]3)o2)C1=O (stereo not drawn)	77.3% (active)
N/C(=N\S(=O)(=O)c1ccc(Cl)cc1)N1CCOCC1	4.34%
CCN(CC)C(=O)CSC(Nc1cccc(F)c1)=C(C#N)C#N	44.9% (active)
COc1ccc(/C(C)=N/N2CCOCC2)c(O)c1	1.11%
CN1C(=O)C(CC(N)=O)N(NC(=O)c2ccc(Cl)cc2)C1=S (stereo not drawn)	-1.5%
O=C(CCN1C(=O)/C(=C/c2cccs2)SC1=S)NNC(=O)c1cccc(O)c1	42.1% (active)
CSc1sc(C)cc1C1C(C#N)=C(N)N(c2cccnc2)C2=C1C(=O)CCC2 (stereo not drawn)	-3.92%
C=CC[C@H](CC(=O)N(CCO)Cc1ccccc1)C(=O)N[C@@H](COC(=O)[C@@H](CC=C)Cc1ccc(F)cc1)Cc1ccccc1	2.32%
NNc1cccc(C=Cc2ccccc2)cc1=O	37.5% (active)
CCOc1ccc(C(=O)Nc2cccc(SC)c2)cc1	0.43%
Cc1cc(NC(=O)CSc2nnnn2-c2ccc(F)cc2)no1	2.72%
COc1ccc(-c2ccc(C(=O)NCCN3CCOCC3)c3occc23)c(C)c1	-3.94%
COc1ccc(CCNC(=O)CN(C)S(=O)(=O)c2ccc3nc(C)sc3c2)cc1OC	3.34%
CC(C)Oc1ccc(C(=O)NCC(=O)Nc2ccc3c(c2)CCC3)cc1	-0.66%
CC(C)n1c(O)c(N=Nc2ccccn2)c2ccccc21	0.04%
CCOc1ccc(C(=O)Nc2cccc(-c3ccc4nncn4n3)c2)cc1	-0.86%
COC(=O)/C(C#N)=C/c1occc1C	-1.39%
COc1cc(/C=N\NC(=O)c2nonc2N)c(OC)cc1Br	-0.19%
Cc1cccc2cc3c(N)c(C(=O)N4CCCc5ccccc54)sc3nc12	47.6% (active)
C[C@@H]1CN([C@H](C)CO)C(=O)c2cc(Br)cnc2O[C@@H]1CN(C)Cc1cncnc1	3.08%
O=C(O)C1CCC(CNS(=O)(=O)c2ccc(Br)cc2)CC1 (stereo not drawn)	1.62%
Cc1ccc(S(=O)(=O)c2ccc(Cl)cc2)cc1S(=O)(=O)NC(C(=O)O)C(C)C (stereo not drawn)	-3.32%
O=C(Nc1ccc(Br)cc1)c1cc(S(=O)(=O)Nc2ccccn2)ccc1Cl	0.97%
O=C1CCC(C(=O)N2CCCCO2)CN1Cc1cccc(C(F)(F)F)c1 (stereo not drawn)	1.26%
CCOc1ccc(Oc2nc(C)cc(OC)n2)nn1	0.35%
O=C(Nc1cccc(-c2nc3ccccc3[nH]2)c1)c1ccc(C(=O)Nc2cccc(-c3nc4ccccc4[nH]3)c2)cc1	81.8% (active)
